In PubChem BioAssay AID651871 (Sanford-Burnham Center for Chemical Genomics, 2012) one finds activity (protection/inhibition) data, which are given here for 1 molecule.

Structures are written as SMILES. Values joined by “and” are separate entries in the source; they are usually repeats but may differ in a detail not shown here. Identical values can stand only once.

This assay concerns HL-1. The assay is described as follows: protection of cardiomyocytes from stress damage, SAR follow-up, cell-based, panel, H9c2 and HL-1, ATP luminescence, set 2 (AID 651871).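 Note: cells exposed to stressor for 2 h before ATP readout; reference of the scale not given here.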 The following applies: H9c2/HL-1 cardiomyocytes, 2-deoxyglucose stress, with 2-deoxyglucose, run 15, at 19.8 µM (top of the series).

As for `COc1ccc2c(c1OC)C(=O)N1c3ccccc3C(=O)N(Cc3cccc(Cl)c3Cl)C21` (stereo unspecified), the activity (protection/inhibition) is 69.2% and 28.8%.
